Consider five compounds from PubChem BioAssay.

The test system of test [1] is Wnt5a (protein binding on small-molecule microarray). Description: Wnt5a binders on small-molecule microarray, primary screen, biophysical, 635/667 nm fluorescence (AID 1142).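 Further: fluorescence read at 667 nm with signal to noise per printed feature.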 The settings on record: 635 nm fluorescence, higher = more signal.
Test [2] is described as follows: cell viability in Huh7 cells, primary screen, cytotoxicity control for HCV replication inhibitor project, CellTiter-Glo luminescence, basal, 48 h (AID 1143).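 Further: Huh7 hepatoma cells carrying a hepatitis C replication reporter with no stimulus; test concentration not given here.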 The settings on record: Huh7 HCV replicon, higher = more signal, called active from +8 up or from −8 down.
Test [3] is described as follows: P. aeruginosa biofilm formation inhibitors, primary screen, PAO1 strain, BacTiter-Glo luminescence, LB-PBS (AID 1144). The note with it: 12 h, higher = more signal.
Test [4] in a line: CREB reporter modulators without forskolin, primary screen, cell-based, PC12, CRE-LacZ reporter, unstimulated (AID 1145). The note with it: no forskolin, luminescence, 4.5 h, higher = more signal, called active from +8 up or from −8 down.
Test [5] in a line: CREB reporter modulators under forskolin, primary screen, cell-based, PC12, CRE-LacZ reporter, forskolin-stimulated (AID 1146).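 Further: PC12 cells with 6xCRE LacZ reporter stimulated by forskolin 10 µM; beta-galactosidase reporter signal reflecting CREB driven transcription.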 The settings on record: luminescence, 4.5 h, higher = more signal, called active from +8 up or from −8 down.
For test [6], the target named is Streptavidin (Streptomyces avidinii) (UniProt P22629). Kind of test: streptavidin binders on small-molecule microarray, primary screen, artefact control for SMM compound annotation, biophysical, 635/667 nm fluorescence (AID 1147).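 Further: signal reflects streptavidin binding to arrayed compounds as a control protein.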 The settings on record: streptavidin binding, higher = more signal.
Test [7] in a line: small-molecule binders of probe aInhba, primary screen, biochemical, small-molecule microarray, 635/667 nm fluorescence (AID 1148).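 Further: score merges 667nm spot fluorescence with signal-to-noise for antibody binding to printed compounds.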 The note with it: higher = more signal.
Test [8] deals with Torsin-1A (Homo sapiens) (UniProt O14656). Kind of test: torsin A binders from cell lysate, primary screen, small-molecule microarray, wild-type, 635/667 nm (AID 1149). The settings on record: COS7 hTOR1A-WT lysate, 635 nm fluorescence, higher = more signal.
Test [9] has the same target. Description: small-molecule binders of mutant TOR1A in lysate, primary screen, cell lysate, small-molecule microarray, COS7 lysate, 635/667 nm fluorescence (AID 1150).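 Further: score pools 667 nm emission and signal to noise measuring lysate protein binding.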 The note with it: COS7 hTOR1A mutant lysate, 635 nm fluorescence, higher = more signal.
The test system of test [10] is Sonic hedgehog protein (Shh). Kind of test: small-molecule binders of Shh protein, primary screen, biochemical, small-molecule microarray, 635/667 nm fluorescence (AID 1151).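 Further: Shh protein binding to compounds spotted on small-molecule microarray slides; score combines spot fluorescence intensity with signal-to-noise across triplicate slides.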 The settings on record: small-molecule microarray binding, 635 nm fluorescence; higher = more signal.
The nature of test [11]: E. coli DRC41 culture turbidity changes, primary screen, E. coli filamentation inducer project, strain DRC41, OD650, 48 h (AID 1152).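 Further: E. coli MC1000 strain DRC41 lacking acrAB efflux pump and sulA.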 The settings on record: E. coli DRC41 (acrAB sulA), higher = more signal, called active from +8 up or from −8 down.
A short description of test [12]: small-molecule binders of probe aLefty1, primary screen, biochemical, small-molecule microarray, 635/667 nm fluorescence (AID 1153).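 Further: score merges spot fluorescence with signal-to-noise ratio from the scanned slide images.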 The settings on record: higher = more signal.
Test [13] in a line: PSAC antagonists in infected red cells, primary screen, cell-based, P. falciparum Indochina, OD700, 1 h (AID 1154). The settings on record: P. falciparum Indochina infected RBC osmotic lysis, higher = more signal, called active from +8 up or from −8 down.
The nature of test [14]: PSAC antagonists in infected red cells, primary screen, cell-based, P. falciparum Indochina, OD700, 2 h (AID 1155).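 Further: lysis reports solute entry through the parasite surface anion channel PSAC; channel blockers reduce lysis of infected cells.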 The note with it: P. falciparum Indochina infected erythrocytes, osmotic lysis OD700; higher = more signal, called active from +8 up or from −8 down.
Test [15] is described as follows: osmotic lysis modulators in infected erythrocytes, primary screen, PSAC antagonist project, cell-based, P. falciparum Indochina, OD700, 3 h (AID 1156). The note with it: higher = more signal, called active from +8 up or from −8 down.
The nature of test [16]: PSAC antagonists in infected red cells, primary screen, cell-based, P. falciparum Indochina, OD700, 18 h (AID 1157). The settings on record: P. falciparum Indochina infected erythrocytes, osmotic lysis OD700, 18 h; higher = more signal, called active from +8 up or from −8 down.
Test [17] can be described thus: modulators of S6 phosphorylation in cells, primary screen, cell-based, A549, cytoblot, luminescence, serum-stimulated (AID 1158).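 Further: serum-stimulated A549 lung adenocarcinoma cells; signal is phosphorylated S6 detected by cytoblot immunostaining with HRP secondary.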 The note with it: A549 phospho-S6 cytoblot, 5 h, higher = more signal.
Test [18] addresses NADPH oxidase 2 (Homo sapiens) (UniProt P04839). Kind of test: NOX2-dependent H2O2 signal modulators, primary screen, NOX inhibitor project, cell-based, HEK293-NOX2, PMA-stimulated, Amplex Red fluorescence (AID 1159). Further: test concentration not given here. The note with it: 45 min, higher = more signal, called active from +8 up or from −8 down.
The target of test [19] is NADPH oxidase 4 (Homo sapiens) (UniProt Q9NPH5). Description: NOX4-dependent H2O2 signal modulators, primary screen, NOX inhibitor project, cell-based, HEK293-NOX4, tetracycline-induced, Amplex Red fluorescence (AID 1160). The note with it: 45 min, higher = more signal, called active from +8 up or from −8 down.
Test [20] addresses NADPH oxidase 5 (Homo sapiens) (UniProt Q96PH1). Kind of test: NOX5-dependent H2O2 signal modulators, primary screen, NOX inhibitor project, cell-based, HEK293-NOX5, Amplex Red fluorescence (AID 1161). The note with it: HEK293-NOX5, ionomycin, 45 min, higher = more signal.

The structures appear in SMILES notation. Activity calls are given as the source filed them. Unless noted, how the calls were made is not given here.

NADPH oxidase 2 (Homo sapiens), sequence (P04839 whole entry, looked up): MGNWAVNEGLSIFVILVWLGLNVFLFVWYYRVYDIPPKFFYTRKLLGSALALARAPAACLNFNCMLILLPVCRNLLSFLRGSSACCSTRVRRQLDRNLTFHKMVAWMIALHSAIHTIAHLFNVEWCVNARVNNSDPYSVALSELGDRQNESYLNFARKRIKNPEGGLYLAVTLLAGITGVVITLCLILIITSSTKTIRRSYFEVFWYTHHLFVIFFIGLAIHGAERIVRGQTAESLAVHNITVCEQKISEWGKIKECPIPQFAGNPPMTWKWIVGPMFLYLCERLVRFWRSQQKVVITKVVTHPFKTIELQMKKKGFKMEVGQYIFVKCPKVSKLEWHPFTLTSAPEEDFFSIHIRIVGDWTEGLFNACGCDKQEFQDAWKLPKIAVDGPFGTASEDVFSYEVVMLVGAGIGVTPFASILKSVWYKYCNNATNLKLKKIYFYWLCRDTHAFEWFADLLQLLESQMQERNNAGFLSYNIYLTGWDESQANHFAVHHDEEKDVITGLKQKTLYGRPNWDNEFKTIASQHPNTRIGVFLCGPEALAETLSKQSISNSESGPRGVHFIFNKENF
NADPH oxidase 4 (Homo sapiens), sequence (Q9NPH5 whole entry, looked up): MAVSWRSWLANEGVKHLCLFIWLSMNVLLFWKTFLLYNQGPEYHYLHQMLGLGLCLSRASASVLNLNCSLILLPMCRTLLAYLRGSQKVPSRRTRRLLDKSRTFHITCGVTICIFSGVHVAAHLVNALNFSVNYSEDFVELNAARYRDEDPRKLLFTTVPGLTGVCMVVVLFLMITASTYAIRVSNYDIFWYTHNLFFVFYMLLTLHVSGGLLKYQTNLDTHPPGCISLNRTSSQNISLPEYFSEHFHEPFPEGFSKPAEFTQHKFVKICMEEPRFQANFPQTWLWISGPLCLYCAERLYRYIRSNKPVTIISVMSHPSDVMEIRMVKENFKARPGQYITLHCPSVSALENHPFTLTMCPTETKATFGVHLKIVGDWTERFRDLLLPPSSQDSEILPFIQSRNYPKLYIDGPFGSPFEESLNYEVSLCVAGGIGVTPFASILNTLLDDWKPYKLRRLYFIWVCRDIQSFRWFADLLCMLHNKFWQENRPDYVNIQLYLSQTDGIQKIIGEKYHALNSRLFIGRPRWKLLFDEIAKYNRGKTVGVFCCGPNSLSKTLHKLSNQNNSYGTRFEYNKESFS
Torsin-1A (Homo sapiens), sequence (O14656 whole entry, looked up): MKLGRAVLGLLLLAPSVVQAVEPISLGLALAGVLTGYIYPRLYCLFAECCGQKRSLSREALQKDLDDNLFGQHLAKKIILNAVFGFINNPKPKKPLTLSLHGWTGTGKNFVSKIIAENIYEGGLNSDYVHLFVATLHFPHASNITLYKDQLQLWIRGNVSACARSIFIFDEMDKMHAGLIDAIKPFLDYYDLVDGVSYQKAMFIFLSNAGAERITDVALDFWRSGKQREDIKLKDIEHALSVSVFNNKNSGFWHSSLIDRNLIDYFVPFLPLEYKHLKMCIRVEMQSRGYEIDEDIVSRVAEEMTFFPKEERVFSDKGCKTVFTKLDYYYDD
NADPH oxidase 5 (Homo sapiens), sequence (Q96PH1 whole entry, looked up): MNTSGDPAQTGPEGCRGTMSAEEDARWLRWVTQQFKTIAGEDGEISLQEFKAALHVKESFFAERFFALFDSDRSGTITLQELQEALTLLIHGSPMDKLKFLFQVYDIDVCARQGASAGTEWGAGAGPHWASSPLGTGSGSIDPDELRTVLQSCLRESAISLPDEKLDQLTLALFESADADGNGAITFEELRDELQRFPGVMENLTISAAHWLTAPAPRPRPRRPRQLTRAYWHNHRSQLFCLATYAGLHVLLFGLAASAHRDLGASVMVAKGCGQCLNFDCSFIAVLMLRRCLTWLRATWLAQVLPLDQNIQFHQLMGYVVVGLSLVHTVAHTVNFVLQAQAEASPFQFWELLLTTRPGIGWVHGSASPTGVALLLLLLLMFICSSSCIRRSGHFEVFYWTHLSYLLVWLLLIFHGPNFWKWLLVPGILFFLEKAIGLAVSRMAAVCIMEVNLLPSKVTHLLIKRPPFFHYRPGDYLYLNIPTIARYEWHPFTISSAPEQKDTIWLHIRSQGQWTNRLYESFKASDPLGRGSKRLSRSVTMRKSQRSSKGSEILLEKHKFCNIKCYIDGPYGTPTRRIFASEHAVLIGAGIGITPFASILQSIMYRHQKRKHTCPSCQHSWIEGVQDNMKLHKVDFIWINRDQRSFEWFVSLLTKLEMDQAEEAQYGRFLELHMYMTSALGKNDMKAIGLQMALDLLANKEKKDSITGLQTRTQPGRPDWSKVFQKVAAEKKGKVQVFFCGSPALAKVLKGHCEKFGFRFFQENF
Streptavidin (Streptomyces avidinii), sequence (P22629 whole entry, looked up): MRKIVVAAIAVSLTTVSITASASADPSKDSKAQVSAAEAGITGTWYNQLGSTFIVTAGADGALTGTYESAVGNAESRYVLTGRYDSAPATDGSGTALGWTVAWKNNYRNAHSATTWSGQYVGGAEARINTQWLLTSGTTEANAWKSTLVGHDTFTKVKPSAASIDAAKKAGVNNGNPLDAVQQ

For the compound `COc1ccc([Si](C)(C)[C@@H]2[C@@H](CC(=O)N3Cc4ccccc4C[C@H]3CO)O[C@]3(C(=O)N(Cc4cccc(N5CCC5=O)c4)c4ccccc43)[C@H]2C)cc1`, the composite z-score in test [1] is 0.103; in test [6] it was 0.244; in test [7] it was -0.0463; in the test with Torsin-1A (Homo sapiens) [8] it was 0.589; with Torsin-1A (Homo sapiens) [9] it was 0.61; in test [10], 1.45. Also, the composite z-score in test [12] is 0.199. Moreover, the z-score in [2] was -3.42 (inactive); in [3], -0.0211 (inactive); in test [4], 2.03 (inactive); in test [5] it was 1.34 (inactive); in test [11] it was -0.879 (inactive); in [13], 2.84 (inactive). Moreover, the z-score in test [14] was 1.09 (inactive); in [15], -0.2 (inactive); in [16], 0.917 (inactive); in [17], 0.275; in [18] it was -0.355 (inactive); in test [19], 0.912 (inactive). The z-score in [20] stood at 2.11.
Regarding `COCCOC(=O)N1C(=O)[C@@]2(c3ccccc31)[C@H](C(N)=O)[C@H]1C(=O)O[C@H](c3ccccc3)[C@H](c3ccccc3)N1[C@@H]2c1ccc(O)cc1`, the composite z-score was 0.169 in [1]; -0.432 in [6]; -0.204 in [7]; 0.603 with Torsin-1A (Homo sapiens) [8]; 0.779 with Torsin-1A (Homo sapiens) [9]; 0.105 in [10]. Further, the composite z-score in test [12] was -0.649. Also, the z-score in test [2] is -2.51 (inactive); in test [3], -0.166 (inactive); in test [4], -0.375 (inactive); in test [5], 0.06 (inactive); in [11], 0.912 (inactive); in test [13], 0.658 (inactive). Besides, the z-score in [14] was -1.28 (inactive); in test [15], -0.142 (inactive); in test [16], -2.25 (inactive); in [17] it was 2.74; in [18], -0.339 (inactive); in test [19], -0.637 (inactive). For the same compound, the z-score in [20] is -0.534.
Regarding `C=C(CCCC)C(=O)CC[C@@H](OC(C)=O)c1ccc(CO)o1`, the composite z-score in test [1] was 0.52; in [6], -0.918; in test [7], -0.154; in the test with Torsin-1A (Homo sapiens) [8], -0.0372; with Torsin-1A (Homo sapiens) [9], 0.232; in test [10], 1.95. The compound further returned a composite z-score in test [12] of -0.0278. Further, the z-score is -1.56 (inactive) in test [2]; -0.905 (inactive) in [3]; -0.35 (inactive) in [4]; 0.516 (inactive) in [5]; 0.0002 (inactive) in test [11]; 0.113 (inactive) in test [13]. Moreover, the z-score in test [14] is 0.0176 (inactive); in test [15], -1.18 (inactive); in [16] it was 0.184 (inactive); in test [17] it was -0.0622; in test [18], -1.23 (inactive); in [19], -0.538 (inactive). For the same compound, in [20], the z-score was -2.37.
Regarding `C=CCNC(=O)[C@@H]1[C@H]2C(=O)O[C@H](c3ccccc3)[C@H](c3ccccc3)N2[C@H](c2ccc(OCCO)cc2)[C@@]12C(=O)N(C(=O)OCCOC)c1ccc(C#CCC(C(=O)OC)C(=O)OC)cc12`, the composite z-score in [1] amounted to 0.486; in test [6] it was 0.386; in [7] it was 0.322; with Torsin-1A (Homo sapiens) [8], 0.126; with Torsin-1A (Homo sapiens) [9] it was 0.681; in test [10], 1.09. The composite z-score in [12] is 0.404. Also, the z-score in test [2] was -2.47 (inactive); in test [3], 0.975 (inactive); in test [4], 0.208 (inactive); in [5], -0.208 (inactive); in test [11] it was -0.314 (inactive); in test [13], 7.08 (inactive). In addition, the z-score was 1.72 (inactive) in test [14]; -0.211 (inactive) in test [15]; 0.581 (inactive) in test [16]; -0.0943 in test [17]; 2.26 (inactive) in test [18]; 1.2 (inactive) in test [19]. In test [20], this compound had a z-score of 1.37.
On to `CN1C(=O)C2C=CC(C(O)c3ccccc3)N(N3CCCCC3)C2C1=O` (stereo not given), for which the composite z-score in test [1] was 0.691; in test [6], 0.479; in test [7], 0.0301; with Torsin-1A (Homo sapiens) [8], 0.305; with Torsin-1A (Homo sapiens) [9], 1.14; in test [10], -0.689. This compound registered a composite z-score in test [12] of 0.0971. In addition, the z-score in [2] is 0.573 (inactive); in [3] it was -0.127 (inactive); in test [4], 0.819 (inactive); in test [5] it was 0.584 (inactive); in test [11], -2 (inactive); in test [13], 0.15 (inactive). In addition, the z-score in test [14] was 0.913 (inactive); in test [15] it was 0.302 (inactive); in test [16], 0.827 (inactive); in test [17] it was -0.965; in test [18], -0.121 (inactive); in test [19], -1.01 (inactive). The same compound yielded a z-score in [20] of -1.08.
